Reference: the supplement of paper PMC6089552
About 300 (9.4%) of roughly 3,200 compounds showed activity. This excerpt belongs to a sample that is enriched for actives.

Tested on: A673/TR/shEF
Experiment: cell viability (LOESS-normalised, relative to median of negative controls) (log2 ratio); higher = more viable cells (less compound effect), active = hit call of the paper (over 3 MAD below the median)
Details: treatment time: 72 h
Outline: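 A673/TR/shEF Ewing sarcoma cells (1,500 per well, 384-well plates) were grown with or without doxycycline to induce EWS-FLI1 shRNA knockdown, starting 24 h before compounds. Library compounds at two or more concentrations, with DMSO controls, were added for three days. Cell viability was read by CellTiter-Glo luminescence on an Envision reader, then LOESS-corrected per plate, divided by the median of negative controls and log2-transformed. Hits were wells at least three median absolute deviations from the median of all screened wells.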

[1] = 0.25 µM, library screen: screen1, EWS-FLI1 expression: high (no doxycycline)
[2] = 0.25 µM, library screen: screen1, EWS-FLI1 expression: low (doxycycline-induced shRNA knockdown)
[3] = 2.5 µM, library screen: screen1, EWS-FLI1 expression: high (no doxycycline)
[4] = 2.5 µM, library screen: screen1, EWS-FLI1 expression: low (doxycycline-induced shRNA knockdown)
[5] = 0.103 µM, library screen: screen3, EWS-FLI1 expression: high (no doxycycline)
[6] = 0.103 µM, library screen: screen3, EWS-FLI1 expression: low (doxycycline-induced shRNA knockdown)
[7] = 0.308 µM, library screen: screen3, EWS-FLI1 expression: high (no doxycycline)
[8] = 0.308 µM, library screen: screen3, EWS-FLI1 expression: low (doxycycline-induced shRNA knockdown)
[9] = 0.926 µM, library screen: screen3, EWS-FLI1 expression: high (no doxycycline)
[10] = 0.926 µM, library screen: screen3, EWS-FLI1 expression: low (doxycycline-induced shRNA knockdown)
[11] = 2.8 µM, library screen: screen3, EWS-FLI1 expression: high (no doxycycline)
[12] = 2.8 µM, library screen: screen3, EWS-FLI1 expression: low (doxycycline-induced shRNA knockdown)
[13] = 8.3 µM, library screen: screen3, EWS-FLI1 expression: high (no doxycycline)
[14] = 8.3 µM, library screen: screen3, EWS-FLI1 expression: low (doxycycline-induced shRNA knockdown)
[15] = 25 µM, library screen: screen3, EWS-FLI1 expression: high (no doxycycline)
[16] = 25 µM, library screen: screen3, EWS-FLI1 expression: low (doxycycline-induced shRNA knockdown)
[17] = 0.25 µM, library screen: screen2, EWS-FLI1 expression: high (no doxycycline)
[18] = 0.25 µM, library screen: screen2, EWS-FLI1 expression: low (doxycycline-induced shRNA knockdown)
[19] = 2.5 µM, library screen: screen2, EWS-FLI1 expression: high (no doxycycline)
[20] = 2.5 µM, library screen: screen2, EWS-FLI1 expression: low (doxycycline-induced shRNA knockdown)

Measured: cell viability (log2)

COc1ccccc1-c1coc2cc(O)ccc2c1=O
inactive: [1] 0.111 | [2] 0.0685 | [3] 0.111 | [4] -0.0147

COc1cc(C(=O)O)c(O)c2c1OCO2
inactive: [1] -0.00582 | [2] -0.144 | [3] 0.116 | [4] -0.0061

C[C@@H]1C[C@H]2[C@@H]3C[C@H](F)C4=CC(=O)C=C[C@]4(C)[C@@]3(F)[C@@H](O)C[C@]2(C)[C@H]1C(=O)COC(=O)C(C)(C)C
inactive: [1] 0.00935 | [2] -0.0577 | [3] 0.0831 | [4] -0.0529

COc1cc(O)c(C(=O)c2ccccc2)c(OC)c1
inactive: [1] 0.0618 | [2] 0.0186 | [3] 0.0469 | [4] 0.0894

OC[C@H]1O[C@@](CO)(O[C@H]2O[C@H](CO)[C@@H](O)[C@H](O)[C@H]2O)[C@@H](O[C@H]2O[C@H](CO)[C@@H](O)[C@H](O)[C@H]2O)[C@@H]1O
inactive: [1] 0.0123 | [2] 0.0415 | [3] 0.0346 | [4] 0.126

COCCOC(=O)C1=C(C)NC(=S)NC1c1ccccc1OC (stereo not given)
inactive: [1] 0.0949 | [2] 0.0382 | [3] 0.0563 | [4] 0.0651

C=CC(C)(CCC1C(=C)CC(OC(C)=O)C2C(C)(C)CCCC12C)OC(C)=O (stereo not given)
inactive: [1] 0.025 | [2] 0.066 | [3] 0.163 | [4] -0.0558

O=C1[C@H](Cc2ccc(O)cc2)N2C(=O)CCN(C(=O)NCc3ccccc3)[C@H]2CN1Cc1cccc2ccccc12
inactive: [5] -0.0101 | [6] 0.068 | [7] 0.0453 | [8] 0.0327 | [9] 0.0157 | [10] 0.0736 | [11] 0.0365 | [12] 0.0441 | [13] -0.0756 | [14] -0.205
active: [15] -1.07 | [16] -1.18

O=C(O)[C@@H]1C2CC3c4[nH]c5ccccc5c4CCN3CC2CC[C@@H]1O (stereo not given in full)
inactive: [1] 0.0321 | [2] 0.0471 | [3] 0.097 | [4] 0.142

Nc1ccn([C@H]2CC[C@@H](CO)O2)c(=O)n1
inactive: [5] 0.122 | [6] 0.0536 | [17] 0.188 | [18] 0.111 | [7] 0.116 | [8] 0.0808 | [9] 0.123 | [10] 0.139 | [19] 0.0418 | [20] 0.107 | [11] 0.148 | [12] 0.0816 | [13] 0.0629 | [14] 0.0663 | [15] 0.132 | [16] 0.176

Nc1ccn([C@@H]2O[C@H](CO)[C@@H](O)[C@H]2O)c(=O)n1
inactive: [1] 0.138 | [2] 0.019 | [3] 0.237 | [4] 0.0416

C[N+](C)(C)CCOP(=O)([O-])OP(=O)(O)OC[C@H]1O[C@@H](n2ccc(N)nc2=O)[C@H](O)[C@@H]1O
inactive: [17] 0.0983 | [18] 0.0319 | [19] 0.095 | [20] 0.0926

NC(=O)c1ncn([C@@H]2O[C@H](CO)[C@@H](O)[C@H]2O)c1N
inactive: [5] 0.135 | [6] 0.0617 | [7] 0.0707 | [8] 0.0876 | [9] 0.088 | [10] 0.0588 | [11] 0.1 | [12] 0.0775 | [13] 0.0463 | [14] 0.126 | [15] 0.13 | [16] 0.087

Nc1ccn([C@@H]2O[C@H](CO)[C@@H](O)[C@@H]2O)c(=O)n1
active: [5] -0.206 | [17] -0.179 | [9] -0.377 | [3] -0.85 | [19] -1.17 | [11] -0.966 | [13] -1.5 | [14] -0.184 | [15] -2.24 | [16] -0.544
inactive: [6] -0.0158 | [1] 0.0194 | [2] 0.174 | [18] 0.162 | [7] -0.0966 | [8] 0.00929 | [10] -0.00593 | [4] 0.0115 | [20] -0.0511 | [12] -0.023
